According to PubChem BioAssay AID1159580 (chemical genetic matrix, 2015):
Several values for one entry are separate records, joined by “and”; a condition that tells them apart may be missing. Equal values may be shown once. About 2,000 (36%) of roughly 5,500 compounds were called active. Another 18% or so got no clear call; they are omitted. Rule as the data show it: active = normalized growth mostly below about 0.91 (no sharp cut-off); inconclusive = no clear call, values can overlap the other calls; inactive = mostly above about 0.92. This is one part of the list.

Experiment: chemical genetic growth profiling, strain panel (AID 1159580);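 also: tested at 20 µM; growth read once vehicle control cultures reached saturation at 30 °C; 1 = growth at the plate median or of vehicle wells; lower values mean less growth of the strain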
Conditions: growth OD

Measured: normalized growth

CC(=O)O[C@@H]1CC2C(C)(C)C(=O)C=C[C@]2(C)C2CC[C@]3(C)C(=CC(=O)O[C@H]3c3ccoc3)[C@@]21C (stereo partly drawn)
inactive: S. cerevisiae deletion strains, locus YAL013W, strain DEP1, stronger effect = lower value 0.996 | S. cerevisiae deletion strains, locus YAL021C, strain ccr4, stronger effect = lower value 1.01 | S. cerevisiae deletion strains, locus YAL026C, strain drs2, stronger effect = lower value 1.01 | S. cerevisiae deletion strains, locus YAL030W, strain snc1, stronger effect = lower value 1 | S. cerevisiae deletion strains, locus YBL061C, strain skt5, stronger effect = lower value 1.03 | S. cerevisiae deletion strains, locus YBR009C, strain hhf1, stronger effect = lower value 1.01 | S. cerevisiae deletion strains, locus YBR021W, strain FUR4, stronger effect = lower value 0.988 | S. cerevisiae deletion strains, locus YBR023C, strain chs3, stronger effect = lower value 1 | S. cerevisiae deletion strains, locus YBR171W, strain sec66, stronger effect = lower value 1.01 | S. cerevisiae deletion strains, locus YBR229C, strain ROT2, stronger effect = lower value 0.941 | S. cerevisiae deletion strains, locus YBR231C, strain swc5, stronger effect = lower value 0.998 | S. cerevisiae deletion strains, locus YBR279W, strain paf1, stronger effect = lower value 1.01 | S. cerevisiae deletion strains, locus YCL011C, strain gbp2, stronger effect = lower value 0.993 | S. cerevisiae deletion strains, locus YCL016C, strain dcc1, stronger effect = lower value 1.01 | S. cerevisiae deletion strains, locus YCL029C, strain bik1, stronger effect = lower value 0.977 | S. cerevisiae deletion strains, locus YCL069W, strain vba3, stronger effect = lower value 1 | S. cerevisiae deletion strains, locus YCR088W, strain abp1, stronger effect = lower value 1.01 | S. cerevisiae deletion strains, locus YDL005C, strain med2, stronger effect = lower value 0.995 | S. cerevisiae deletion strains, locus YDL035C, strain GPR1, stronger effect = lower value 0.964 | S. cerevisiae deletion strains, locus YDL040C, strain nat1, stronger effect = lower value 1 | S. cerevisiae deletion strains, locus YDL074C, strain BRE1, stronger effect = lower value 0.979 | S. cerevisiae deletion strains, locus YDL101C, strain DUN1, stronger effect = lower value 1 | S. cerevisiae deletion strains, locus YDL185W, strain tfp1, stronger effect = lower value 0.959 | S. cerevisiae deletion strains, locus YDL192W, strain arf1, stronger effect = lower value 0.978 | S. cerevisiae deletion strains, locus YDR001C, strain nth1, stronger effect = lower value 1.01 | S. cerevisiae deletion strains, locus YDR069C, strain doa4, stronger effect = lower value 1.02 | S. cerevisiae deletion strains, locus YDR101C, strain arx1, stronger effect = lower value 0.956 | S. cerevisiae deletion strains, locus YDR137W, strain rgp1, stronger effect = lower value 1.05 | S. cerevisiae deletion strains, locus YDR159W, strain sac3, stronger effect = lower value 1.01 | S. cerevisiae deletion strains, locus YDR162C, strain NBP2, stronger effect = lower value 0.988 | S. cerevisiae deletion strains, locus YDR195W, strain ref2 0.968 | S. cerevisiae deletion strains, locus YDR297W, strain sur2, stronger effect = lower value 0.992 | S. cerevisiae deletion strains, locus YDR318W, strain mcm21, stronger effect = lower value 0.983 | S. cerevisiae deletion strains, locus YDR334W, strain swr1, stronger effect = lower value 1.01 | S. cerevisiae deletion strains, locus YDR335W, strain msn5, stronger effect = lower value 1.01 | S. cerevisiae deletion strains, locus YDR388W, stronger effect = lower value 0.983 | S. cerevisiae deletion strains, locus YDR392W, strain spt3, stronger effect = lower value 1.01 | S. cerevisiae deletion strains, locus YDR502C, strain sam2, stronger effect = lower value 1.02 | S. cerevisiae deletion strains, locus YEL003W, strain gim4, stronger effect = lower value 1.01 | S. cerevisiae deletion strains, locus YEL037C, strain rad23, stronger effect = lower value 1 | S. cerevisiae deletion strains, locus YEL061C, strain CIN8 (second series), stronger effect = lower value 1.01 | S. cerevisiae deletion strains, locus YER015W, strain faa2, stronger effect = lower value 1.01 | S. cerevisiae deletion strains, locus YER016W, strain bim1, stronger effect = lower value 1.01 | S. cerevisiae deletion strains, locus YER110C, stronger effect = lower value 0.966 | S. cerevisiae deletion strains, locus YER111C, strain swi4, stronger effect = lower value 1.01 | S. cerevisiae deletion strains, locus YER155C, strain BEM2 (second series), stronger effect = lower value 1 | S. cerevisiae deletion strains, locus YER155C, strain BEM2, stronger effect = lower value 0.989 | S. cerevisiae deletion strains, locus YER167W, strain BCK2, stronger effect = lower value 0.975 | S. cerevisiae deletion strains, locus YFR010W, strain ubp6, stronger effect = lower value 1.01 | S. cerevisiae deletion strains, locus YGL078C, strain dbp3, stronger effect = lower value 1.02 | S. cerevisiae deletion strains, locus YGL086W, strain mad1, stronger effect = lower value 0.992 | S. cerevisiae deletion strains, locus YGL167C, strain pmr1, stronger effect = lower value 1 | S. cerevisiae deletion strains, locus YGL173C, strain kem1, stronger effect = lower value 1 | S. cerevisiae deletion strains, locus YGL227W, strain vid30, stronger effect = lower value 1.01 | S. cerevisiae deletion strains, locus YGL240W, strain doc1, stronger effect = lower value 1 | S. cerevisiae deletion strains, locus YGL248W, strain PDE1, stronger effect = lower value 1.01 | S. cerevisiae deletion strains, locus YGL253W, strain hxk2, stronger effect = lower value 0.998 | S. cerevisiae deletion strains, locus YGR135W, strain pre9, stronger effect = lower value 1.1 | S. cerevisiae deletion strains, locus YGR252W, strain gcn5, stronger effect = lower value 1.04 | S. cerevisiae deletion strains, locus YHR013C, strain ard1, stronger effect = lower value 0.988 | S. cerevisiae deletion strains, locus YHR027C, strain rpn1, stronger effect = lower value 0.993 | S. cerevisiae deletion strains, locus YHR030C, strain SLT2, stronger effect = lower value 1.02 | S. cerevisiae deletion strains, locus YHR079C, strain IRE1 (second series), stronger effect = lower value 0.982 | S. cerevisiae deletion strains, locus YHR079C, strain IRE1, stronger effect = lower value 0.997 | S. cerevisiae deletion strains, locus YHR094C, strain hxt1, stronger effect = lower value 0.969 | S. cerevisiae deletion strains, locus YHR129C, strain ARP1, stronger effect = lower value 0.993 | S. cerevisiae deletion strains, locus YHR142W, strain chs7, stronger effect = lower value 1.04 | S. cerevisiae deletion strains, locus YHR200W, strain rpn10, stronger effect = lower value 0.994 | S. cerevisiae deletion strains, locus YIL066C, strain RNR3, stronger effect = lower value 0.956 | S. cerevisiae deletion strains, locus YIL073C, strain SPO22, stronger effect = lower value 0.989 | S. cerevisiae deletion strains, locus YIL125W, strain kgd1, stronger effect = lower value 0.981 | S. cerevisiae deletion strains, locus YIR030C, strain dcg1, stronger effect = lower value 0.987 | S. cerevisiae deletion strains, locus YJL092W, strain hpr5, stronger effect = lower value 1 | S. cerevisiae deletion strains, locus YJL095W, strain BCK1 (second series), stronger effect = lower value 0.999 | S. cerevisiae deletion strains, locus YJL095W, strain BCK1, stronger effect = lower value 1.06 and 1.03 | S. cerevisiae deletion strains, locus YJL115W, strain asf1, stronger effect = lower value 1 | S. cerevisiae deletion strains, locus YJL129C, strain trk1, stronger effect = lower value 1.02 | S. cerevisiae deletion strains, locus YJL134W, strain LCB3, stronger effect = lower value 0.97 | S. cerevisiae deletion strains, locus YJL154C, strain vps35, stronger effect = lower value 1 | S. cerevisiae deletion strains, locus YJL164C, strain tpk1, stronger effect = lower value 1 | S. cerevisiae deletion strains, locus YJL166W, strain qcr8, stronger effect = lower value 1 | S. cerevisiae deletion strains, locus YJL168C, strain set2, stronger effect = lower value 0.995 | S. cerevisiae deletion strains, locus YJL187C, strain SWE1 (second series), stronger effect = lower value 1.03 | S. cerevisiae deletion strains, locus YJR066W, strain TOR1, stronger effect = lower value 0.96 | S. cerevisiae deletion strains, locus YKL009W, strain mrt4, stronger effect = lower value 0.986 | S. cerevisiae deletion strains, locus YKL068W, stronger effect = lower value 0.992 | S. cerevisiae deletion strains, locus YKL085W, strain MDH1 (second series), stronger effect = lower value 0.996 | S. cerevisiae deletion strains, locus YKL085W, strain MDH1, stronger effect = lower value 0.996 | S. cerevisiae deletion strains, locus YKL160W, strain elf1, stronger effect = lower value 1.01 | S. cerevisiae deletion strains, locus YKR001C, strain vps1, stronger effect = lower value 0.985 | S. cerevisiae deletion strains, locus YKR026C, strain gcn3, stronger effect = lower value 1.01 | S. cerevisiae deletion strains, locus YKR091W, strain srl3, stronger effect = lower value 1 | S. cerevisiae deletion strains, locus YLL001W, strain dnm1, stronger effect = lower value 1.01 | S. cerevisiae deletion strains, locus YLL026W, stronger effect = lower value 1.02 | S. cerevisiae deletion strains, locus YLL041C, strain sdh2, stronger effect = lower value 1.02 | S. cerevisiae deletion strains, locus YLR027C, strain aat2, stronger effect = lower value 1.01 | S. cerevisiae deletion strains, locus YLR039C, strain RIC1, stronger effect = lower value 0.971 | S. cerevisiae deletion strains, locus YLR058C, strain SHM2, stronger effect = lower value 0.981 | S. cerevisiae deletion strains, locus YLR102C, strain apc9, stronger effect = lower value 0.974 | S. cerevisiae deletion strains, locus YLR113W, strain HOG1, stronger effect = lower value 0.962 | S. cerevisiae deletion strains, locus YLR221C, strain rsa3, stronger effect = lower value 1 | S. cerevisiae deletion strains, locus YLR258W, strain gsy2, stronger effect = lower value 1 | S. cerevisiae deletion strains, locus YLR262C, strain YPT6 (second series), stronger effect = lower value 1.01 | S. cerevisiae deletion strains, locus YLR268W, strain sec22, stronger effect = lower value 0.964 | S. cerevisiae deletion strains, locus YLR320W, strain mms22, stronger effect = lower value 1.01 | S. cerevisiae deletion strains, locus YLR342W, strain FKS1 (second series), stronger effect = lower value 1 | S. cerevisiae deletion strains, locus YLR342W, strain FKS1, stronger effect = lower value 0.999 | S. cerevisiae deletion strains, locus YLR357W, strain rsc2, stronger effect = lower value 1.03 | S. cerevisiae deletion strains, locus YLR370C, strain arc18, stronger effect = lower value 1.02 | S. cerevisiae deletion strains, locus YLR371W, strain rom2, stronger effect = lower value 0.967 | S. cerevisiae deletion strains, locus YLR384C, strain iki3, stronger effect = lower value 1.02 | S. cerevisiae deletion strains, locus YLR418C, strain cdc73, stronger effect = lower value 1.04 | S. cerevisiae deletion strains, locus YML016C, strain PPZ1, stronger effect = lower value 0.973 | S. cerevisiae deletion strains, locus YML032C, strain rad52, stronger effect = lower value 0.966 | S. cerevisiae deletion strains, locus YML120C, strain ndi1, stronger effect = lower value 0.993 | S. cerevisiae deletion strains, locus YML124C, strain tub3, stronger effect = lower value 0.989 | S. cerevisiae deletion strains, locus YMR058W, strain fet3, stronger effect = lower value 1 | S. cerevisiae deletion strains, locus YMR078C, strain ctf18, stronger effect = lower value 0.983 | S. cerevisiae deletion strains, locus YMR125W, strain sto1, stronger effect = lower value 0.999 | S. cerevisiae deletion strains, locus YMR129W, stronger effect = lower value 1 | S. cerevisiae deletion strains, locus YMR205C, strain PFK2, stronger effect = lower value 1 | S. cerevisiae deletion strains, locus YMR223W, strain ubp8, stronger effect = lower value 1.01 | S. cerevisiae deletion strains, locus YMR231W, strain pep5, stronger effect = lower value 1.01 | S. cerevisiae deletion strains, locus YMR307W, strain GAS1, stronger effect = lower value 0.896 | S. cerevisiae deletion strains, locus YNL067W, strain RPL9B, stronger effect = lower value 1.04 | S. cerevisiae deletion strains, locus YNL071W, strain lat1, stronger effect = lower value 1.01 | S. cerevisiae deletion strains, locus YNL153C, strain GIM3, stronger effect = lower value 1.02 | S. cerevisiae deletion strains, locus YNL183C, strain NPR1, stronger effect = lower value 0.993 | S. cerevisiae deletion strains, locus YNL209W, strain ssb2, stronger effect = lower value 0.991 | S. cerevisiae deletion strains, locus YNL233W, strain BNI4, stronger effect = lower value 1.02 | S. cerevisiae deletion strains, locus YNL248C, strain rpa49, stronger effect = lower value 1.02 | S. cerevisiae deletion strains, locus YNL250W, strain rad50, stronger effect = lower value 0.994 | S. cerevisiae deletion strains, locus YNL271C, strain bni1, stronger effect = lower value 0.988 | S. cerevisiae deletion strains, locus YNL298W, strain CLA4, stronger effect = lower value 0.963 | S. cerevisiae deletion strains, locus YNL307C, strain MCK1, stronger effect = lower value 0.991 | S. cerevisiae deletion strains, locus YNL322C, strain KRE1 (second series), stronger effect = lower value 1 | S. cerevisiae deletion strains, locus YNR049C, strain mso1, stronger effect = lower value 1.02 | S. cerevisiae deletion strains, locus YNR052C, strain pop2, stronger effect = lower value 1.02 | S. cerevisiae deletion strains, locus YOL006C, strain TOP1, stronger effect = lower value 0.97 | S. cerevisiae deletion strains, locus YOL012C, strain htz1 0.746 | S. cerevisiae deletion strains, locus YOL147C, strain pex11, stronger effect = lower value 0.982 | S. cerevisiae deletion strains, locus YOR001W, strain rrp6, stronger effect = lower value 1.01 | S. cerevisiae deletion strains, locus YOR061W, strain CKA2, stronger effect = lower value 0.948 | S. cerevisiae deletion strains, locus YOR069W, strain VPS5, stronger effect = lower value 0.992 | S. cerevisiae deletion strains, locus YOR070C, strain gyp1, stronger effect = lower value 1.02 | S. cerevisiae deletion strains, locus YOR080W, strain dia2, stronger effect = lower value 0.995 | S. cerevisiae deletion strains, locus YOR083W, strain WHI5, stronger effect = lower value 1 | S. cerevisiae deletion strains, locus YOR106W, strain vam3, stronger effect = lower value 1.01 | S. cerevisiae deletion strains, locus YOR136W, strain idh2, stronger effect = lower value 0.986 | S. cerevisiae deletion strains, locus YOR144C, strain elg1, stronger effect = lower value 0.979 | S. cerevisiae deletion strains, locus YOR184W, strain ser1, stronger effect = lower value 0.935 | S. cerevisiae deletion strains, locus YOR231W, strain MKK1, stronger effect = lower value 1.03 | S. cerevisiae deletion strains, locus YOR265W, strain rbl2, stronger effect = lower value 1.03 | S. cerevisiae deletion strains, locus YOR270C, strain vph1, stronger effect = lower value 1.07 | S. cerevisiae deletion strains, locus YOR290C, strain snf2, stronger effect = lower value 0.996 | S. cerevisiae deletion strains, locus YOR316C, strain cot1, stronger effect = lower value 0.981 | S. cerevisiae deletion strains, locus YPL051W, strain arl3, stronger effect = lower value 1.01 | S. cerevisiae deletion strains, locus YPL078C, strain atp4, stronger effect = lower value 1 | S. cerevisiae deletion strains, locus YPL106C, strain sse1, stronger effect = lower value 0.986 | S. cerevisiae deletion strains, locus YPL240C, strain hsp82, stronger effect = lower value 1 | S. cerevisiae deletion strains, locus YPL241C, strain CIN2, stronger effect = lower value 0.981 | S. cerevisiae deletion strains, locus YPL256C, strain CLN2, stronger effect = lower value 1 | S. cerevisiae deletion strains, locus YPR119W, strain clb2, stronger effect = lower value 0.988 | S. cerevisiae deletion strains, locus YPR141C, strain kar3, stronger effect = lower value 0.992 | S. cerevisiae deletion strains, locus YPR163C, strain tif3, stronger effect = lower value 0.971 | S. cerevisiae deletion strains, locus YPR167C, strain met16, stronger effect = lower value 0.997 | S. cerevisiae deletion strains, strain wtn01, stronger effect = lower value 0.961 | S. cerevisiae strains, strain wild type, stronger effect = lower value 0.97
